Results with a measured potency or affinity are listed apart. A number with no mark means an inactive call. The rule behind the calls is not given here.
Assay: host cell cytotoxicity of antiviral hits, dose response, cytotoxicity control for West Nile virus antiviral project, secondary assay (AID 1650)
Details: Mammalian host cell viability, cytotoxicity counter-screen; series mostly up to 10 µM; viability: at the top concentration

Compound | viability
N#Cc1c(N)nc2c3c(sc(=N)c2c1N)NC(=O)CC3c1ccccc1Cl (stereo not given) | 93.5%
O=C(CCCN1C(=O)/C(=C\c2ccccc2)SC1=S)Nc1ccc(O)cc1 | 72.3% [at 20 µM]
CN1CCN(C(=O)CCN2C(=O)/C(=C/c3ccc(F)cc3)SC2=S)CC1 | 75.9%
CCOc1ccc(-c2cc(C(=O)NCCCN3CCN(CC)CC3)c3ccccc3n2)cc1 | 82%
CCOC(=O)c1c(CSCc2ccccc2)oc2ccc(O)c(CN(C)C)c12 | 81.7% [at 20 µM]
CN(CCCNC(=O)c1cc2c(Cl)nc3ccccc3c2s1)Cc1ccccc1 | 74.8%
CCOc1ccc(NC(=NCc2ccc3c(c2)OCO3)SC2CC(=O)N(c3ccc(OCC)cc3)C2=O)cc1 (stereo not given) | 79.3% [at 20 µM]
Cc1c(NC(=O)COC(=O)c2cc(-c3ccc(-c4ccccc4)cc3)nc3ccccc23)c(=O)n(-c2ccccc2)n1C | 73.5% [at 5 µM]
CCCC1=Nc2cc(C(=O)NCCN3CCCC3)ccc2Sc2ccccc21 | 81.4%
COc1ccc(-c2ccc(C#N)c(SCC(=O)Nc3sc4c(c3C#N)CCC4)n2)cc1OC | 70.6%
CN(C)CCNC=C(C(=O)Nc1ccc(Cl)cc1Cl)C(=O)Nc1ccc(Cl)cc1Cl | 80.2% [at 20 µM]
Cc1ccc2[nH]c(=O)c(CN(CCCN(C)C)C(=O)Nc3ccc(Cl)cc3)cc2c1 | 74.7%
COc1cc2c(O)c3c(c(-c4ccc5c(c4)OCO5)c2cc1OC)C(=O)OC3 | 79.7% [at 20 µM]
CCCCCCc1c(C)nc(-n2[nH]c(C)c(CCO)c2=O)[nH]c1=O | 89.1%
CC(C)(C)c1ccc(C(=O)O/N=C(\N)c2ccccc2)cc1 | 90.3% [at 20 µM]
O=C(COc1ccc(Cl)cc1)NCCSCc1cccc(Cl)c1 | 90.4% [at 20 µM]
CCOC(=O)N1CCC2(CC1)C(C#N)=C(N)OC1=C2C(=O)CCC1 | 95.4%
COc1ccc(N=c2oc3ccc(OC)cc3cc2-c2nc3ccccc3[nH]2)cc1 | 80.5%
COc1cc(CNC(C)(C)CO)ccc1OCC(=O)Nc1ccc(Br)cc1 | 85.6%
Cc1ccc(OCC(=O)c2cc(C)c(C)cc2C)c([N+](=O)[O-])n1 | 92.3% [at 20 µM]

Compound | viability
CCOc1c2ccoc2nc2c(OC)c(OC)ccc12 | 97.5%
CC12CC3(C)CC(C)(C1)CC(C(=O)NCC(=O)O)(C2)C3 | 82.8%
N#Cc1ncc(-c2ccc3c(c2)OCCOCCOCCOCCOCCO3)nc1C#N | 86.6%
COc1ccc(-c2nc(CN3CCC(C(=O)NC4CCN(Cc5ccccc5)CC4)CC3)c(C)o2)cc1OC | 86% [at 20 µM]
COc1cc([C@H]2c3[nH]c4ccccc4c3C[C@H]3C(=O)N4[C@@H](c5cc(OC)c(OC)c(OC)c5)c5[nH]c6ccccc6c5C[C@H]4C(=O)N23)cc(OC)c1OC | 77.5% [at 20 µM]
CCN1CCN(c2ccc(S(=O)(=O)N3CCCCC3)cc2NC(=O)Cc2c(Cl)cccc2Cl)CC1 | 78.9%
COc1ccc(-c2cc(-c3ccc(OC)cc3)nc(-c3ccc4c(c3)NC(=O)CO4)c2)cc1 | 79.2% [at 20 µM]
COc1ccc(N2CCN(c3oc(-c4ccc(OC)c(OC)c4)nc3C#N)CC2)cc1 | 84.2%
CC1CCN(CCc2nc3cc(NC(=O)COc4ccc(Cl)cc4)ccc3n2C)CC1 | 80.5%
CCOC(=O)c1c(CC(C)C)csc1/N=C/C1=C(O)CCCC1=O | 92% [at 20 µM]
CCc1nn(CC(=O)NC2CCN(Cc3ccccc3)CC2)c(=O)c2cc3cc(F)ccc3n12 | 81.2% [at 20 µM]
CCN(CC)CCOC(=O)c1ccc(NC(=O)CCCN2C(=O)S/C(=C/c3ccc(OC)cc3)C2=S)cc1 | 78.4% [at 20 µM]
CCN(CC)CCC(c1cc(OC)c(OC)c(OC)c1)c1c(OC)cc(OC)c2c(-c3ccccc3)cc(=O)oc12 (stereo not given) | 80.3% [at 20 µM]
Cc1ccc(Cl)cc1N1CCN(CC(=O)Nc2ccc(CN3CCCCC3)cc2)CC1 | 91% [at 20 µM]
O=C(CSc1nc2ccccc2c(=O)n1-c1ccc(F)cc1F)Nc1ccc(N2CCOCC2)cc1 | 86% [at 20 µM]
CCCCCn1c(N2CCC(Cc3ccccc3)CC2)nc2c1c(=O)[nH]c(=O)n2C | 71.8%
CCOc1ccc2nc(N3CCCC(C(=O)NCCCN4CCCCC4)C3)sc2c1 (stereo not given) | 82.1%
CC(=O)OCC1O[C@@H](O[C@@H]2C[C@H]3C(C)(C)[C@H](OC(C)=O)CC[C@]3(C)[C@H]3CC[C@]45C[C@]4(CC[C@H]5[C@@H](C)C[C@@H](O)[C@H](O)C(C)(C)O)[C@@]32C)[C@H](O)[C@@H](O)[C@@H]1O (stereo not given in full) | 93.6%
CCc1ccc(-c2cc3c(=O)n(CC(=O)NCCCN4CCN(CC)CC4)nc(C)n3n2)cc1 | 87.5%
COc1cc(CNC(C)(C)CO)cc(Br)c1OCc1ccc(Cl)cc1 | 81.2%

Source: PubChem BioAssay AID1650 (Southern Research Specialized Biocontainment Screening …, 2009)
